Source: PubChem (several laboratories)
Most compounds without a hit are left out; they make up all but 3.2% or so of the library.
NTR1 agonist – agonists of human neurotensin receptor NTR1. P30989. NTR1-U2OS beta-arrestin-GFP spot imaging, agonist mode. activation, % at 20 µM. actives 0.17% (n = 330,000). AID 493036;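 active = activation at or above 40% of the spot to cytoplasm intensity ratio, with at least 20 cells analyzed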
APOBEC3A inh – blocks human APOBEC3A ssDNA deamination; P31941; recombinant A3A, FAM/TAMRA ssDNA deamination fluorescence; inhibition, % at 20 µM; actives 0.41% (n = 330,000);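 active = at least 40% inhibition at 20 µM here, with at most 30% in a related deaminase screen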
AHR activator – human AHR activation; AHR-responsive luciferase reporter cells, luminescence; activation, % at 5 µM; actives 2.5% (n = 320,000); in the data active = activation above about 47%
APOBEC3G inh – blocks human APOBEC3G single-stranded DNA deamination. AID 493012. Q9HC16. recombinant A3G, ssDNA deamination FAM/TAMRA fluorescence. inhibition, % at 20 µM. actives 0.28% (n = 330,000);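 active = inhibition of at least 40% at 20 µM, with no more than 30% in the related APOBEC3A deaminase screen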
AHR act confirm – confirmation of human aryl hydrocarbon receptor activators; shares compounds with AHR activator; activation, % at 9 µM; actives 87% (n = 2,300); human cells, AHR-responsive luciferase reporter, luminescence; in the data active = activation above about 49%;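 note: HepG2 hepatoma cells carrying a DRE-driven firefly luciferase reporter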
PXR act counter – counter-screen for AHR activators: human PXR activators | AID 434939 | cell-based PXR reporter, luciferase luminescence | shares compounds with AHR activator | actives 88% (n = 2,300) | activation, % at 11.6 µM; in the data active = activation above about 11%;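 note: human hepatoma DPX-2 cells expressing full-length human PXR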
Target sequence (O75469 whole entry, looked up): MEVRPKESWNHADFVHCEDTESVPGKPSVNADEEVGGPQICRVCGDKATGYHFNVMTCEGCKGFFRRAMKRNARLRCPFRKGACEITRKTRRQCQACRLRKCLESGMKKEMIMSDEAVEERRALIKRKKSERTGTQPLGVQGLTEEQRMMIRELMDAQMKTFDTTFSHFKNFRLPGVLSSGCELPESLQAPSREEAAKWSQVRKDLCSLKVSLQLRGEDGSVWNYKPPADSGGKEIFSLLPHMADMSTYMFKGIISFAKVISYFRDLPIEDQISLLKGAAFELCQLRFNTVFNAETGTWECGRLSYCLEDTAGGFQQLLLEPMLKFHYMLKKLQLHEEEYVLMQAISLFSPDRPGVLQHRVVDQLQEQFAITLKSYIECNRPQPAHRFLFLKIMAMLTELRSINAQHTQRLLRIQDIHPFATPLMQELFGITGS
A3A conf – confirmation of human APOBEC3A DNA deaminase inhibitors; actives 63% (n = 1,400); shares compounds with APOBEC3A inh; inhibition, % at 20 µM; recombinant A3A, ssDNA deaminase UDG fluorescence assay;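 active = inhibition reaching a set limit, 80% of the first screen's cutoff, at 20 µM in any replicate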
UDG ctr A3A – UDG inhibition in APOBEC3A counter-screen. shares compounds with APOBEC3A inh. UDG counterscreen, FAM/TAMRA uracil oligo fluorescence. inhibition, % at 20 µM. 1,000 tested, under 10 active; call rule not given here
A number is an active result.

Results for CCCC[N+]12CCC(CC1)C(C(O)(c1ccccc1)c1ccccc1)C2 (configuration not stated) ?
NTR1 agonist: inactive; APOBEC3A inh: 41.1; AHR activator: inactive; APOBEC3G inh: inactive; A3A conf: 64.4; UDG ctr A3A: inactive

Results for C[C@H]1CC[C@H]2NCCN[C@H]2C1 ?
NTR1 agonist: inactive; APOBEC3A inh: 62.0; AHR activator: inactive; APOBEC3G inh: inactive; A3A conf: inactive; UDG ctr A3A: inactive

How did C[C@]12CCC3C(CC[C@H]4C[C@@H](O)CC[C@]34C)C1C[C@@H](Br)[C@H]2O (some centres not stated) do in these assays?
NTR1 agonist: inactive; APOBEC3A inh: inactive; AHR activator: inactive; APOBEC3G inh: inactive

How did Cc1ccc2cc(C=C(C#N)C#N)c(Cl)nc2c1 do in these assays?
NTR1 agonist: inactive; APOBEC3A inh: inactive; AHR activator: 87.9; APOBEC3G inh: inactive; AHR act confirm: inactive; PXR act counter: 20.8

What do the screens show for `COCCOC(=O)c1c(N)n(Cc2ccco2)c2nc3ccccc3nc12`?
NTR1 agonist: inactive; APOBEC3A inh: inactive; AHR activator: 82.0; APOBEC3G inh: inactive; AHR act confirm: inactive; PXR act counter: 91.5

Results for Cc1c(CCN)ccc2c1[nH]c1ccccc12 ?
NTR1 agonist: inactive; APOBEC3A inh: inactive; AHR activator: 92.1; APOBEC3G inh: inactive; AHR act confirm: inactive; PXR act counter: 13.3

What do the screens show for `COc1ccc2[nH]cc(CCN)c2c1`?
NTR1 agonist: inactive; APOBEC3A inh: inactive; AHR activator: inactive; APOBEC3G inh: inactive

What do the screens show for `Cc1cc(N2CCCC2)ccc1C=C(C#N)C#N`?
NTR1 agonist: inactive; APOBEC3A inh: inactive; AHR activator: inactive; APOBEC3G inh: inactive

What do the screens show for `O=C(O)C1C(C(=O)O)C2(Cl)C(Cl)=C(Cl)C1(Cl)C2(Cl)Cl` (configuration not stated)?
NTR1 agonist: inactive; APOBEC3A inh: 43.0; AHR activator: inactive; APOBEC3G inh: inactive; A3A conf: 14.6; UDG ctr A3A: inactive

What do the screens show for `O=C1CC(=O)N(Cc2ccccc2)C(=S)N1`?
NTR1 agonist: inactive; APOBEC3A inh: inactive; AHR activator: inactive; APOBEC3G inh: inactive

Results for Cc1ccc2nc3c(cc2c1)CC1(C(=O)N(C)C(=O)N(C)C1=O)C1CCCCN31 (configuration not stated) ?
NTR1 agonist: inactive; APOBEC3A inh: inactive; AHR activator: 85.2; APOBEC3G inh: inactive; AHR act confirm: 78.3; PXR act counter: 71.8

How did NCCc1c(Cc2ccccc2)[nH]c2ccccc12 do in these assays?
NTR1 agonist: inactive; APOBEC3A inh: inactive; AHR activator: inactive; APOBEC3G inh: inactive

How did CCC1=Nc2cc(C(=O)N3CCC4(CC3)OCCO4)ccc2Sc2ccc(C)cc21 do in these assays?
NTR1 agonist: inactive; APOBEC3A inh: inactive; AHR activator: inactive; APOBEC3G inh: inactive

Results for Cn1c(O)c(Cc2cccc(Cl)c2Cl)c(=O)n(C)c1=O ?
NTR1 agonist: inactive; APOBEC3A inh: inactive; AHR activator: inactive; APOBEC3G inh: inactive

How did CCOP(=O)(OCC)C(O)c1ccc(N(C)C)cc1 (configuration not stated) do in these assays?
NTR1 agonist: inactive; APOBEC3A inh: inactive; AHR activator: inactive; APOBEC3G inh: inactive

How did CN(C)C(Cc1ccccc1)C(=O)c1c[nH]c2ccccc12 (configuration not stated) do in these assays?
NTR1 agonist: inactive; APOBEC3A inh: inactive; AHR activator: inactive; APOBEC3G inh: inactive

Results for CCC[N+]12CCC(CC1)C(C(O)(c1ccccc1)c1ccccc1)C2 (configuration not stated) ?
NTR1 agonist: inactive; APOBEC3A inh: inactive; AHR activator: inactive; APOBEC3G inh: inactive

How did CNC(=O)Oc1cccc(-c2cn3cc(Cl)ccc3n2)c1 do in these assays?
NTR1 agonist: inactive; APOBEC3A inh: inactive; AHR activator: 95.7; APOBEC3G inh: inactive; AHR act confirm: inactive; PXR act counter: 12.5
